Source: PubChem BioAssay
Hits are enriched below; roughly 21% of the tested compounds scored in any of these assays.
RORg inh: ROR gamma (mouse) transcription inhibition | P51450 | Drosophila S2 Gal4-RORgamma UAS-luciferase reporter, 20 h | Potency, µM (highest dose often 53.6 µM), for the others: at the top dose activity change, negative = inhibition, actives largely listed as inhibitors | 5.4% of 310,000 active | AID 2551; note: potency is the fitted concentration of half-maximal effect; nearly all actives have a fitted effect of over 60% in size
Target sequence (P51450 whole entry, looked up, the tested form may be a part): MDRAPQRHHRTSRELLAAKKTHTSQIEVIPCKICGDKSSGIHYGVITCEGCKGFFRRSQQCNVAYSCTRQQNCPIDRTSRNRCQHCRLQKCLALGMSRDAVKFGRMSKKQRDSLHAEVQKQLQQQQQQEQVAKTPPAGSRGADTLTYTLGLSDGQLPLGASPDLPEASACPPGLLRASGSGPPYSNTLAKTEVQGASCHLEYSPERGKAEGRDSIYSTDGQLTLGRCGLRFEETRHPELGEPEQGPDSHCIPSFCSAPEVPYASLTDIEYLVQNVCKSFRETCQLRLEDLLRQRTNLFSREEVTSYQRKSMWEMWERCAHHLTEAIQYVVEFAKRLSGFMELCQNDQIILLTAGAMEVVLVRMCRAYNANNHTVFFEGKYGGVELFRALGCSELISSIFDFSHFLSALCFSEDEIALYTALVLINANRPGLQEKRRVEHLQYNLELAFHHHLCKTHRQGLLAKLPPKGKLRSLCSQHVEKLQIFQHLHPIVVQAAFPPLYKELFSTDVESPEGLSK
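ROR gamma transcriptional activity was tracked as Gal4-UAS luciferase output in stably transfected Drosophila Schneider cells, with compound added 1 hr before 700 uM copper sulfate induction and a 20 hr ambient-temperature incubation.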
DT40 TDP1 no CPT: qHTS for Inhibitors of human tyrosyl-DNA phosphodiesterase 1 (TDP1): qHTS in cells in absence of CPT; DT40 Tdp1-/- hTDP1 cells, no CPT, ATP luminescence, 48 h; Potency, µM (highest dose often 46.2 µM), for the others: at the highest dose activity change, negative = growth inhibition, actives largely listed as inhibitors; 15% of 420,000 active; AID 686978, 2013; note: potency is the fitted concentration of half-maximal effect; nearly all actives have a fitted effect of over 55% in size
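Camptothecin absent (DMSO only). Human TDP1-complemented DT40 knockout cells, 400 cells/well, 37 °C for minimum 48 hr; ATP measured via CellTiter-Glo, 30 min dark incubation, luminescence.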
IL-1B inflam inh: inflammasome signaling inhibition, IL-1 beta readout. THP-1 LPS/ATP IL-1B secretion, AlphaLISA, 16 h; active compounds read low. activity change, % at 57.5 µM. 4.7% of 360,000 active. AID 743279; in the data active = activity change below about -50%; inconclusive = mostly about -30% to -49%
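THP-1 cells pretreated 1 hr with compounds (up to 57.5 uM final), then stimulated with LPS (250 ng/mL final) plus ATP (1.25 mM final); secreted IL-1B measured by AlphaLISA after 16 hr, decreased signal indicating inhibition.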
TDP1 cell CPT: DT40-hTDP1 cell growth loss with CPT | 12% of 420,000 active | chicken DT40 Tdp1-/-;hTDP1 cells + 20 nM CPT, ATP luminescence, 48 h | Potency, µM (top dose mostly 46.2 µM), for the others: at the highest dose activity change, negative = growth inhibition, actives largely listed as inhibitors; note: potency is the fitted concentration of half-maximal effect; nearly all actives have a fitted effect of over 55% in size
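Chicken DT40 Tdp1-/- cells complemented with human TDP1, 400 cells/well, exposed to compounds plus 20 nM camptothecin for at least 48 h at 37 C; viability read as ATP content by CellTiter-Glo luminescence.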
ELG1 repair inh: ELG1-dependent DNA repair inhibition; HEK293T ELG1-luciferase reporter, luminescence, 16 h; DNA damage induced by 5-fluorouridine; Potency, µM (doses to about 46.1 µM), for the others: at the highest dose activity change, negative = inhibition, actives largely listed as inhibitors; 2.3% of 330,000 active; note: potency is the fitted concentration of half-maximal effect; nearly all actives have a fitted effect of over 55% in size
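Quantitative HTS, concentration-response format. 2,000 cells/well co-treated with 5-fluorouridine and compound, 16 hr in 5% CO2 at 37 °C; ONE-Glo luminescence read after 30 min.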
Gal4-VP16 FLuc: Gal4-VP16 reporter inhibition counter-screen | Drosophila S2 Gal4-VP16 UAS-luciferase, luminescence, 20 h | Potency, µM (highest dose often 53.6 µM), inactives show at the highest dose activity, negative = inhibition, usual class: inhibitors | 3.5% of 310,000 active;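 note: Gal4-VP16 expression switched on by copper sulfate through the metallothionein promoter; potency is the fitted concentration of half-maximal effect; nearly all actives have a fitted effect of over 50% in size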
* = called active by the depositor; u = inconclusive; x = not tested or not shown; [ ] = dose if it differs, or a comment. Unless noted, calls come from the whole dose curve; as a rule, active = well fitted curve in the direction sought with a large enough effect; inconclusive = small, poorly fitted or top-dose-only effect, or another doubt; inactive = no such curve, though single readings can be large; an effect the other way counts as inactive or inconclusive. % is set by controls: 0 for no effect and ±100 for the full control effect.

SMILES	RORg inh	DT40 TDP1 no CPT	IL-1B inflam inh	TDP1 cell CPT	ELG1 repair inh	Gal4-VP16 FLuc
Cc1ccc(S(=O)(=O)NC2(C(F)(F)F)NC(=O)N(Cc3ccccc3)C2=O)cc1 (stereo unspecified)	-4.8%	0.1%	-0.5	5.7%	u	1.4%
O=C(NCCc1ccccc1)C(=O)NCC1CCCN1S(=O)(=O)c1cccs1 (stereo unspecified)	x	u	5.2	23.1µM*	-14.8%	x
CCC(=O)Oc1ccc(-c2nc(-c3cccnc3)no2)cc1	-38.7%	-7.4%	-5.2	-29.6%	u	-28.9%
COC(=O)C(C(C)=O)C(NC(=O)OC(C)(C)C)c1ccccc1 (stereo unspecified)	17.3%	x	x	x	x	1.4%
N=C(N)N=Nc1c(O)[nH]c2ccc(Br)cc12	-3.2%	-23.4%	-24.0	6.3%	-7.4%	-1.0%
N#Cc1ccc(Oc2ccc(-c3nc4ccccc4nc3-c3ccccc3)cc2)cc1C#N	7.9%	18.4µM*	-4.0	9.2µM*	-23.2%	-10.7%
COc1ccc(CCNC(=O)CCCc2ccccc2)cc1OC	4.9%	-2.5%	17.1	23.2%	0.1%	-0.7%
CCN(CC(O)CON=C1c2ccccc2-c2ccccc21)S(=O)(=O)c1ccc(Cl)cc1 (stereo unspecified)	u	14.6µM*	-62.4*	20.6µM*	u	u
CNC(=S)Nc1ccc(C(N)=O)cc1	-1.0%	-23.9%	39.9	5.2%	10.5%	-7.3%
O=C(c1noc2c1CCCC2)N1CCCC(N2CCN(c3ccccc3F)CC2)C1 (stereo unspecified)	-1.2%	u	0.0	29.1µM*	-6.3%	-0.7%
CC1=C(C(=O)Nc2ccc(C)cc2C)C(c2ccc([N+](=O)[O-])cc2)n2ncc(C(=O)Nc3ccc(F)cc3)c2N1 (stereo unspecified)	x	8.2µM*	x	8.2µM*	x	x
CCS(=O)(=O)NCc1c(C)ncc2c1CCN(C(=O)c1ccc(F)cc1)C2	x	-13.9%	x	25.7%[9.04 µM]	x	x
Oc1ccc[n+](CCCCC[n+]2cccc(O)c2)c1	-1.1%	-3.6%	-9.4	-9.7%	u	0.7%
CSCCC(Nc1ncnc2ccc(Br)cc12)C(=O)O (stereo unspecified)	-12.6%	-12.4%	52.8	u	0.0%	-5.3%
CC(C)N1CCC1(C)C(=O)Nc1ccccc1OC(F)F (stereo unspecified)	x	u	34.5	-20.7%	x	x
O=C(O)c1ccc(Cl)cc1Cl	0.2%	x	x	x	x	20.0%
OC1OC[C@H](O)[C@@H](O)[C@H]1O (stereo partly specified)	3.1%	x	x	x	x	0.1%
CC1CC=CC2C1C(=O)N(Cc1ccccc1)C2c1ccc(F)c(-c2ccc(N(C)C)cc2)c1 (stereo unspecified)	5.5%	x	x	x	x	0.8%
CN(C)S(=O)(=O)Oc1cccc(C(=O)Nc2cccc(Cl)c2)c1	u	18.4µM*	-55.7*	14.6µM*	u	-12.4%
CCOc1ccc(OCCN2CCCCC2)cc1	-10.5%	-15.1%	0.0	-26.3%	11.8%	-3.4%
CCc1nc(NCC2CCCO2)c2oc3ccccc3c2n1 (stereo unspecified)	-8.4%	u	-11.4	u	u	13.8%
O=C(COc1ccc(F)cc1Br)N1CCN(S(=O)(=O)/C=C/c2ccccc2)CC1	17.3%	u	-50.3*	u	u	4.3%
O=[N+]([O-])c1ccc(O)c(/C=N/Nc2ccccc2Cl)c1	u	u	-52.8*	u	u	u
Nc1nc(N(Cc2ccccc2)Cc2ccccc2)nc(C(F)(F)F)n1	x	-21.9%	-7.0	-31.0%	16.6%	x
CCCn1c(=O)c2sccc2n2c(CCCC(=O)NCCOC)nnc12	x	0.4%	x	-2.3%	x	x
SMILES	RORg inh	DT40 TDP1 no CPT	IL-1B inflam inh	TDP1 cell CPT	ELG1 repair inh	Gal4-VP16 FLuc
CCSc1nnc(NC(=O)CSc2c(Cl)cccc2Cl)s1	11.2µM*	-21.1%	-0.7	-22.6%	-7.9%	-24.4%
CC1CCN(c2nc3nonc3nc2Nc2ccc(F)cc2)CC1	1.0%	u	-76.0*	13.3%	u	-0.5%
CCCCCCCC[n+]1cccc(C(=O)N(CC)CC)c1	3.3%	u	-6.1	-25.7%	-5.2%	-6.4%
Cc1ccc(S(=O)(=O)N[C@H]2COC(=O)CC=C[C@@H](C)[C@H]3C=C[C@H](O)[C@@H](COC(=O)CC=C[C@H]2C)O3)cc1	3.6%[10 µM]	x	x	x	x	8.8%[10 µM]
C/C(Cl)=C/Cn1c(=O)c2c(nc(Br)n2Cc2ccccc2)n(C)c1=O	35.5%	20.6µM*	-10.1	u	u	19.9%
COc1ccc(N2CCN(c3oc(/C=C/c4cc(OC)c(OC)c(OC)c4)nc3C#N)CC2)cc1	x	3.66µM*	x	2.91µM*	x	x
COc1ccc(NC(=O)CSCc2cnn(-c3ccccc3)c2-n2cccc2)cc1	x	16.4µM*	x	u	x	x
COc1ccc(N(CC(=O)NCCc2ccc(C)cc2)S(=O)(=O)c2c(C)noc2C)cc1	35.2%	u	-10.9	20.6µM*	-10.2%	-0.5%
COc1ccc(-c2nc3ccccc3s2)cc1NC(=O)COc1cccc(C)c1	x	16.4µM*	x	u	x	x
N=c1n(CCN2CCCCC2)c2ccccc2n1CC(O)c1ccc(Cl)c(Cl)c1 (stereo unspecified)	-74.1%	8.2µM*	-67.9*	3.66µM*	u	u
Cc1ccc(NC(=O)c2oc3ccccc3c2C)nc1	-26.3%	-17.7%	-6.7	u	u	-3.8%
Cc1ccc(C)c(-n2c3nc(=O)[nH]c(=O)c-3cc3c(C)nn(-c4ccccc4)c32)c1	x	10.0%	x	-1.9%	x	x
CC(=O)Nc1ccc(N2CCOCC2)c(S(=O)(=O)Nc2ccccc2Cl)c1	x	-19.6%	-3.2	-13.2%	x	x
CCOc1ccccc1N1CCN(C(=O)CCCN2C(=O)c3cccc4cccc(c34)C2=O)CC1	11.1%	20.6µM*	-15.6	20.6µM*	23.1µM*	-11.2%
CC(=O)N=c1nc(-c2ccccc2)n(-c2ccccc2)s1	x	u	x	-10.4%	x	x
O=C(CSc1nc2ccsc2c(=O)n1Cc1ccccc1F)NCc1ccccc1	x	u	x	-23.2%	x	x
O=C(c1ccccc1)c1cc2c(cc1[N+](=O)[O-])OCCO2	12.6%	-15.5%	-10.4	5.6%	14.0%	18.7%
O=C(Oc1cc(=O)oc2ccccc12)c1ccccc1	-17.2%	2.31µM*	16.6	2.59µM*	3.6%	-14.6%
CCC(C)(C)C1CCC2(CC1)NC(=O)N(CC(=O)N(C)CCOc1ccc(Cl)cc1)C2=O (stereo unspecified)	x	23.1µM*	18.5	u	-4.6%	x
